Measurements from PubChem BioAssay.
Active and inactive are the calls of the source.

Experiments:
[1] = small molecules captured by biotinylated probe aFSTL3 – biochemical, small-molecule microarray, fluorescence 635/667, stem cell growth factor project, primary screen (AID 1064); details: higher = more signal;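 note: measures binding of the biotinylated anti-FSTL3 antibody to printed compounds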
[2] = binders from COS7 lysate, DM2A8 probe, primary screen, torsin A project, cell lysate, small-molecule microarray, fluorescence 635/667 (AID 1065); details: higher = more signal, COS7 lysate expressing mutant human TOR1A
[3] = small molecules captured by biotinylated probe aFGF2 – biochemical, small-molecule microarray, fluorescence 635/667, stem cell growth factor project, primary screen (AID 1067); details: higher = more signal;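 note: measures binding of biotinylated aFGF2 protein to printed compounds on slides; z-score merges feature fluorescence and signal-to-noise across triplicate slides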
[4] = small molecules captured by biotinylated probe aFGF10 – biochemical, small-molecule microarray, fluorescence 635/667, stem cell growth factor project, primary screen (AID 1071); details: higher = more signal;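 note: score merges 667 nm spot intensity and signal to noise from triplicate slides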
[5] = biological target: Neurogenic locus notch homolog protein 2 (Homo sapiens) (UniProt Q04721); assay: small molecules binding Notch2 protein – biochemical, small-molecule microarray, 635 nm fluorescence, stem cell growth factors, primary screen (AID 1073); details: higher = more signal
[6] = biological target: Pro-neuregulin-1, membrane-bound isoform (Homo sapiens) (UniProt Q02297); assay: small molecules binding neuregulin-1 protein – biochemical, small-molecule microarray, fluorescence 635/667, psychiatric disease protein project, primary screen (AID 1075); details: NRG1 binding, 635 nm fluorescence, higher = more signal;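 note: score combines 667 nm spot fluorescence with signal to noise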
[7] = test system: Neuregulin-1 EGF-like domain; assay: small molecules binding NRG1 EGF domain – biochemical, small-molecule microarray, 635 nm fluorescence, primary screen (AID 1081); details: higher = more signal;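 note: binding of the protein to compounds printed on small-molecule microarray slides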
[8] = FRG1 expression reporter modulators in myotubes – cell-based, C2C12 myotubes, firefly/Renilla luciferase, luminescence, FRG1 inhibition for FSHD, primary screen (AID 1084); details: FRG1 promoter luciferase, higher = more signal, called active from +8 up or from −8 down
[9] = small molecules captured by biotinylated probe aFST – biochemical, small-molecule microarray, fluorescence 635/667, stem cell growth factor project, primary screen (AID 1086); details: higher = more signal;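 note: score merges 667 nm fluorescence with signal-to-noise of each printed compound spot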
[10] = binders of probe aHhip on microarray, primary screen, stem cell growth factor project, biochemical, small-molecule microarray, fluorescence 635/667 (AID 1087); details: higher = more signal;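 note: score merges spot fluorescence at 667nm with spot signal to noise ratio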
[11] = test system: PRMT1 (protein arginine N-methyltransferase 1); assay: small molecules binding arginine methyltransferase PRMT1 – biochemical, small-molecule microarray, 635 nm fluorescence, primary screen (AID 1088); details: higher = more signal;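 note: binding of Prmt1 protein to compounds spotted on small-molecule microarray slides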
[12] = growth effects on S. cerevisiae YJM789 – YJM789 clinical isolate, OD600, 24 h, basal, primary screen (AID 1089); details: higher = more signal, called active from +8 up or from −8 down;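 note: growth of clinical yeast isolate S. cerevisiae YJM 789 seeded 1000 cells per well; test concentration not given here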
[13] = S. pombe growth modifiers, basal conditions – strain 972, OD600, 24 h, no modulator, primary screen (AID 1090);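 note: basal condition with compound alone and no growth modifier present; test concentration not given here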; details: S. pombe 972 growth, higher = more signal, called active from +8 up or from −8 down
[14] = budding yeast growth modifiers under rapamycin – strain BY4716, OD600, 96 h, primary screen (AID 1091); note: test concentration not given here; details: S. cerevisiae BY4716 + rapamycin, higher = more signal, called active from +8 up or from −8 down
[15] = biological target: Torsin-1A-interacting protein 2 (Homo sapiens) (UniProt Q8NFQ8); assay: small molecules binding lysate-expressed LULL1 – cell lysate, human LULL1 lysate, 635/667 nm fluorescence, primary screen (AID 1092); details: small-molecule microarray, hLULL1 lysate binding, 635 nm fluorescence; higher = more signal;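 note: probe is lysate of COS7 cells overexpressing human LULL1; score merges per-feature 667 nm fluorescence with signal-to-noise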
[16] = optical density change of DRC41 E. coli – strain DRC41, OD650, 24 h, E. coli filamentation project, primary screen (AID 1093);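 note: MC1000 strain lacking acrAB efflux and sulA so SOS filamentation is blocked; test concentration not given here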; details: E. coli DRC41 growth, higher = more signal, called active from +8 up or from −8 down
[17] = probe aLefty2 binding to arrayed compounds – biochemical, biotinylated probe, 635/667 nm fluorescence, primary screen (AID 1094); details: small-molecule microarray, higher = more signal;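 note: score merges spot fluorescence near 667 nm with spot signal-to-noise ratio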
[18] = test system: Noggin (protein binding on small-molecule microarray); assay: small molecules binding Noggin protein – biochemical, 635/667 nm fluorescence, primary screen (AID 1095); details: 635 nm fluorescence, higher = more signal;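 note: score merges 667 nm feature fluorescence with signal to noise over triplicate slides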
[19] = biological target: Neurogenic locus notch homolog protein 3 (Homo sapiens) (UniProt Q9UM47); assay: small molecules binding NOTCH3 protein – biochemical, 635/667 nm fluorescence, primary screen (AID 1096); details: small-molecule microarray, 635 nm fluorescence, higher = more signal
[20] = probe aEGFR binding to arrayed compounds – biochemical, biotinylated probe, 635/667 nm fluorescence, primary screen (AID 1097); details: small-molecule microarray, higher = more signal;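 note: probe is a biotinylated anti-EGFR antibody binding compounds printed on slides; score combines fluorescence near 667 nm and signal to noise of each spot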

Pro-neuregulin-1, membrane-bound isoform (Homo sapiens), sequence (Q02297 whole entry, looked up, the tested form may be a part, canonical isoform): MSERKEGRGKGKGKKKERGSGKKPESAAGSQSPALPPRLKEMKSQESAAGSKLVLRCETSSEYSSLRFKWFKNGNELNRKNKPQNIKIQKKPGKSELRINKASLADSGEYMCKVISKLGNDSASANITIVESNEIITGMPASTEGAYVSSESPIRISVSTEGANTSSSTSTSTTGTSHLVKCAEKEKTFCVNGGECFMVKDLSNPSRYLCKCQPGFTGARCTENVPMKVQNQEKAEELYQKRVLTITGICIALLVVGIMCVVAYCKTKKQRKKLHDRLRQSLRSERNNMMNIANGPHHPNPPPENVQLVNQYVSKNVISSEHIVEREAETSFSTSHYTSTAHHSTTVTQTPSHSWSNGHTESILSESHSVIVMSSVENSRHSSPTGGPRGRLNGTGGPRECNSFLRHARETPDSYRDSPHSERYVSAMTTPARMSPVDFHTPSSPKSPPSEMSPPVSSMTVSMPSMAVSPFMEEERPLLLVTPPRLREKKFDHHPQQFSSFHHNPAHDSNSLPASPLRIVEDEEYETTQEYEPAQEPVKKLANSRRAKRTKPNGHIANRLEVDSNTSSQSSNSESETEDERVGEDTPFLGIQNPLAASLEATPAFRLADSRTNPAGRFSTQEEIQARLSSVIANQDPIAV
Neurogenic locus notch homolog protein 2 (Homo sapiens), sequence (Q04721 whole entry, looked up, canonical isoform): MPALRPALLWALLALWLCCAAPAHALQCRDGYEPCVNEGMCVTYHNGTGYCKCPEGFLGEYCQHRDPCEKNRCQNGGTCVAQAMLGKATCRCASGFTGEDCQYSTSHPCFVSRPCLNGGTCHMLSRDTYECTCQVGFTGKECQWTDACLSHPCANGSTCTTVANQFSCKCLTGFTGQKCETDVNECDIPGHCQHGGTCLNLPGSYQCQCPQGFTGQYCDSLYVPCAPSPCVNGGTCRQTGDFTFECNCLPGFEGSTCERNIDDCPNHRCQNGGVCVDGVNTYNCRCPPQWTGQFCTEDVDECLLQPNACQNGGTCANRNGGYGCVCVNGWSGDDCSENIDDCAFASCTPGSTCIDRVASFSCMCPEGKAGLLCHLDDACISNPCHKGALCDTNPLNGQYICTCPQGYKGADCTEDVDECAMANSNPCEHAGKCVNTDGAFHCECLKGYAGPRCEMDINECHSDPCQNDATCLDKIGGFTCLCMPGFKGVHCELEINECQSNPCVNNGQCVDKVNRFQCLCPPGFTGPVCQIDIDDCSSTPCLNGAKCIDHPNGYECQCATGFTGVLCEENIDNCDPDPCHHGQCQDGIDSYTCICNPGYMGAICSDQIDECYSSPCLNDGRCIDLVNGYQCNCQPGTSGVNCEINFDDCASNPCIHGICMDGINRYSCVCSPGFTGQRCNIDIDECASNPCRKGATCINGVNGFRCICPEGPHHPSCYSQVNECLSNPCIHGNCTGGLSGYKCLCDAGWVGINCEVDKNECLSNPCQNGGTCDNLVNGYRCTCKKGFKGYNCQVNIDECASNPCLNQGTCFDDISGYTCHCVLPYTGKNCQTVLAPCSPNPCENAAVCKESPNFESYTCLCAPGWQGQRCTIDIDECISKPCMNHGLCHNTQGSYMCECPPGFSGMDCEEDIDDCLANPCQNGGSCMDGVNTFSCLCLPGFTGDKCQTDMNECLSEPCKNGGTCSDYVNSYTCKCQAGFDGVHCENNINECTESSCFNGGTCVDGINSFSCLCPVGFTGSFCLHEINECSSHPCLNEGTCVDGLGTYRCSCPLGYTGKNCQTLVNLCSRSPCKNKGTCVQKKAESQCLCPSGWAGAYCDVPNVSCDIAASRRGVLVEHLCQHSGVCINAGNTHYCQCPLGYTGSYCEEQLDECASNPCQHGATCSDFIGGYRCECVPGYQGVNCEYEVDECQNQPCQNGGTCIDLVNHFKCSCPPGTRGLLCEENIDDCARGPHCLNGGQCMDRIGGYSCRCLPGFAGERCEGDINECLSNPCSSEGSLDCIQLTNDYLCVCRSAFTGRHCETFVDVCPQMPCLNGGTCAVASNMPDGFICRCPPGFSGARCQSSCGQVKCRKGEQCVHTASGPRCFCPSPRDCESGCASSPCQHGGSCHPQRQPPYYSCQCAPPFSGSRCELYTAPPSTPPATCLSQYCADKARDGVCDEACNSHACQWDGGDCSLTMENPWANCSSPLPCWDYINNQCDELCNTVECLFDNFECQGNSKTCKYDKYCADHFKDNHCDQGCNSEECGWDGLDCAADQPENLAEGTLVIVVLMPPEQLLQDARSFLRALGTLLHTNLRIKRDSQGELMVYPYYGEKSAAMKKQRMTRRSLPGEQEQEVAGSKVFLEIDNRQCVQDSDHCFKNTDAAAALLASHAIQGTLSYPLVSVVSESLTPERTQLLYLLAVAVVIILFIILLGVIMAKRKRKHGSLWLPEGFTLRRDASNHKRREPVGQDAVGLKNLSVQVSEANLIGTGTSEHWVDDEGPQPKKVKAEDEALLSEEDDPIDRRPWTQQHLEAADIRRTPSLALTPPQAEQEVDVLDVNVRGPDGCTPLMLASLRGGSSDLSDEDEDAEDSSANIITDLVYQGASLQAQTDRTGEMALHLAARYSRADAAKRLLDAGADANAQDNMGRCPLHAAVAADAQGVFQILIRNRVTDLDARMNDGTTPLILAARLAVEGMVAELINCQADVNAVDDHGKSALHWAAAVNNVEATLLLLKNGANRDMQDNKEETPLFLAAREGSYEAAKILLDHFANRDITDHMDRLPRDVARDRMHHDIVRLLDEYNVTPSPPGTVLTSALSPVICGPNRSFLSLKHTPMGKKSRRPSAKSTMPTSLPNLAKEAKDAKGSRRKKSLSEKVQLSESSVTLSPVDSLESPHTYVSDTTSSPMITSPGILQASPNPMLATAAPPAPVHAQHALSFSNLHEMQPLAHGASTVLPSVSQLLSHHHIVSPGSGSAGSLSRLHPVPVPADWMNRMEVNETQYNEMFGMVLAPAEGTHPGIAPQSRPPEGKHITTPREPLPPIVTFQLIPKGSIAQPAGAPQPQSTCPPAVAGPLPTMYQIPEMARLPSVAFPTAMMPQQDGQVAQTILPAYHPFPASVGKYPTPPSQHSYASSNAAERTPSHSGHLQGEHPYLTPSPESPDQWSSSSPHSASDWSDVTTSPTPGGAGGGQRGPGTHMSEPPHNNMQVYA
Torsin-1A-interacting protein 2 (Homo sapiens), sequence (Q8NFQ8 whole entry, looked up): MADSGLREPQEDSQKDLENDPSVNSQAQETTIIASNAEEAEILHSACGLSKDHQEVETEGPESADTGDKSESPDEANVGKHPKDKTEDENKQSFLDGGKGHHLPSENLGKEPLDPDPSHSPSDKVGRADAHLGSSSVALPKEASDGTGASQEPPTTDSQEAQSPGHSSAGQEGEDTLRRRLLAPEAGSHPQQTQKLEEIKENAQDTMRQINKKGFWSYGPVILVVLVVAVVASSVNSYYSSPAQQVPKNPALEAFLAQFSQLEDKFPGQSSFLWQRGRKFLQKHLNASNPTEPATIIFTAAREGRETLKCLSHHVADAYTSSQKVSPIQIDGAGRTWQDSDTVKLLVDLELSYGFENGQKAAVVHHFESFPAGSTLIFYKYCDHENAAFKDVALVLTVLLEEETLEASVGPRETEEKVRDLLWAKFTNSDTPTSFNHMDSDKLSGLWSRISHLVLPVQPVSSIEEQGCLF

Row | Compound | composite z-score [1] | composite z-score [2] | composite z-score [3] | composite z-score [4] | composite z-score [5] | composite z-score [6] | composite z-score [7] | z-score [8] | composite z-score [9] | composite z-score [10] | composite z-score [11] | z-score [12] | z-score [13] | z-score [14] | composite z-score [15] | z-score [16] | composite z-score [17] | composite z-score [18] | composite z-score [19] | composite z-score [20]
1 | CN(C)CCCNC(=O)[C@@H]1c2ccccc2C(=O)N(C2Cc3ccccc3C2)[C@H]1c1ccc(CO)cc1 | 0.158 | 0.345 | -0.0566 | -0.273 | 0.175 | 0.618 | 0.849 | -1.3 (inactive) | 0.178 | -0.151 | 1.56 | -0.463 (inactive) | -0.271 (inactive) | -0.915 (inactive) | 2.03 | 0.688 (inactive) | -0.127 | 0.0726 | 0.241 | 0.111
2 | COc1ccc(C#Cc2ccc3c(c2)[C@]2(C(=O)N3)[C@H](C(=O)Nc3nc4ccccc4s3)[C@H]3C(=O)O[C@H](c4ccccc4)[C@H](c4ccccc4)N3[C@@H]2c2ccc(OCCO)cc2)cc1 | -0.113 | 1.45 | 0.0015 | 0.977 | 1.5 | 1.31 | 1.08 | 4.94 (inactive) | 0.349 | -0.216 | 1.55 | 3.16 (inactive) | 2.06 (inactive) | 1.64 (inactive) | 2.7 | 0.361 (inactive) | -0.0412 | 0.994 | 1.1 | 0.123
3 | CC(C)c1ccc(NN2C(C(O)C(C)C)C=CC3C(=O)N(c4ccccc4)C(=O)C32)cc1 (stereo not given) | 0.733 | 0.237 | 0.225 | 0.707 | 1.55 | 1.92 | 1.31 | -0.0025 (inactive) | 1.3 | -0.208 | 1.56 | 1.39 (inactive) | 0.313 (inactive) | 1.39 (inactive) | 3.53 | -0.613 (inactive) | 0.633 | 0.284 | 1.04 | 0.516
4 | NC(=O)NCC#Cc1ccc2c(c1)[C@]1(C(=O)N2)[C@H](C(=O)N2CCCCCCC2)[C@H]2C(=O)O[C@H](c3ccccc3)[C@H](c3ccccc3)N2[C@@H]1c1ccc(O)cc1 | 3.57 | 0.346 | 0.688 | 0.8 | 0.879 | 0.94 | 0.947 | 0.805 (inactive) | 2.99 | 2.75 | 1.55 | 0.463 (inactive) | 1.06 (inactive) | 1.47 (inactive) | 2.56 | -0.284 (inactive) | 1.65 | 1.85 | 1.15 | 0.944
5 | COCCOC(=O)N1C(=O)[C@@]2(c3cc(C#CCC(C(=O)OC)C(=O)OC)ccc31)[C@H](C(=O)N1CCc3cc(OC)c(OC)cc3C1)[C@H]1C(=O)O[C@H](c3ccccc3)[C@H](c3ccccc3)N1[C@@H]2c1ccc(O)cc1 | -0.318 | 0.731 | 0.0732 | 0.858 | 1.54 | 0.729 | 1.23 | 0.217 (inactive) | 0.346 | -0.0459 | 1.54 | 0.215 (inactive) | 0.233 (inactive) | 0.773 (inactive) | 1.99 | 0.204 (inactive) | 0.0704 | 1.19 | 1.08 | 0.135
